PubChem BioAssay (NCI)
About 79,000 compounds went through this panel and 15% of them were active in at least one assay; those are over-represented in the sample as a whole. Activity calls are given as the source filed them. Rule as the data show it: active = growth inhibition above about 70%; inactive = the rest.

How the values were obtained:
[1] = NCI Yeast Anticancer Drug Screen. Data for the rad50 strain (AID 155);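 also: 0% = growth of vehicle-only cultures of the same strain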; settings: S. cerevisiae rad50 strain growth inhibition; at 50.0 µM; hits give high values
How it was run: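 Yeast carrying a defined DNA repair defect were exposed to test compounds, and growth was compared with vehicle-treated controls to give percent inhibition.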

[2] = NCI Yeast Anticancer Drug Screen. Data for the mec2-1 strain (AID 157); settings: S. cerevisiae mec2-1 strain, at 50.0 µM, hits give high values
How it was run: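 Each compound was tested on mec2-1 yeast, a strain altered in DNA damage repair or cell cycle control. Growth inhibition is reported relative to vehicle.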

[3] = NCI Yeast Anticancer Drug Screen. Data for the sgs1 mgt1 strain (AID 161);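 also: 0% = growth of cultures given vehicle only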; settings: S. cerevisiae sgs1 mgt1 strain, at 50.0 µM, hits give high values
How it was run: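 Genetically altered yeast, compound exposure, growth inhibition relative to vehicle.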

[4] = NCI Yeast Anticancer Drug Screen. Data for the cln2 rad14 strain (AID 165);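 also: 0% = growth equal to vehicle treated cultures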; settings: S. cerevisiae cln2 rad14 strain, at 50.0 µM, hits give high values
How it was run: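 Test compounds were added to cln2 rad14 yeast cultures; inhibition of growth was then determined by comparison with vehicle treatment.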

[5] = NCI Yeast Anticancer Drug Screen. Data for the bub3 strain (AID 167); settings: S. cerevisiae bub3 mutant strain, at 50.0 µM, hits give high values
How it was run: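 Compounds were applied to a genetically altered yeast strain carrying a cell-cycle control defect. Growth inhibition was scored against vehicle-treated controls.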

[6] = NCI Yeast Anticancer Drug Screen. Data for the mlh1 rad18 strain (AID 175); settings: S. cerevisiae mlh1 rad18 strain growth inhibition; at 50.0 µM; hits give high values
How it was run: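 Inhibition values reflect reduced growth of mutant yeast versus vehicle-treated controls following compound exposure; the mutations affect DNA damage repair.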

Measured: growth inhibition

CC(C)(C)c1ccc(O)c(CN(Cc2cc(C(C)(C)C)ccc2O)c2ccccc2)c1
inactive: [1] 44.4% | [2] 26.9% | [3] 21.6% | [4] -2.2% | [5] 62% | [6] 54.8%

O=C(Nc1ccc(Nc2ccc(NC(=O)c3ccccc3)c3c2C(=O)c2ccccc2C3=O)c2c1C(=O)c1ccccc1C2=O)c1ccccc1
inactive: [1] 6.8% | [2] -15.6% | [3] 6.05% | [4] 6.1% | [5] -1.95% | [6] -9.1%

CCN(CC)CCOC(=O)c1ccc(N=Nc2ccc(O)cc2O)cc1
inactive: [1] -12.8% | [2] -2.7% | [3] -1.3% | [4] -21.7% | [5] -24.5% | [6] -17.1%

CCOc1ccccc1C(=O)Oc1ccc(C)cc1
inactive: [1] -4.6% | [2] -19.2% | [3] 7.1% | [4] -3.85% | [5] -5.5% | [6] 24.1%

O=C(/C(=N\Nc1ccc([N+](=O)[O-])cc1[N+](=O)[O-])c1ccccc1)c1ccccc1
inactive: [1] -11.6% | [2] -11.7% | [3] -2.5% | [4] -20.8% | [5] 2.95% | [6] -1.3%

CCOC(=O)c1c[nH]c(=S)[nH]c1=O
inactive: [1] 9.25% | [2] -8.4% | [3] 18.7% | [4] -15.1% | [5] -1.2% | [6] -10.8%

Oc1ccccc1C=Nc1cccnc1
inactive: [1] 6.75% | [2] -19.5% | [3] -2.45% | [4] -7.2% | [5] -0.6% | [6] 8.7%

CCn1c(S)c(N=NC(=S)c2ccc3ccccc3n2)c2ccccc21
inactive: [1] 46% | [2] 18.9% | [3] 27.8% | [4] 23.4% | [5] 17.4% | [6] 11.5%

O=C(COc1cccc(Cl)c1)Nc1ccc(C(=O)CCl)cc1
inactive: [1] 23.9% | [2] 49.5% | [3] 35.9% | [4] 11.8% | [5] 47% | [6] 44.5%

Cc1c2cnccc2c(C)c2c1c1ccccc1n2CCNCc1ccccc1
inactive: [2] 50.4% | [4] -7.75% | [5] 1.15% | [6] 66.7%
active: [1] 98.2% | [3] 92.7%

COC(=O)c1ccccc1C1CN=NC12Cc1ccc3c(c1C2=O)CCC3 (configuration not stated)
inactive: [1] -0.85% | [2] -3.55% | [3] 1.75% | [4] -7.3% | [5] 7.1% | [6] 16.7%

CC(=O)OCCOCNC(=S)N/N=C(\C)c1cccs1
inactive: [1] 10.3% | [2] -13.6% | [3] 4.8% | [4] 34.1% | [5] 4.3% | [6] -8.95%

CC(C)(OC(=O)Nc1ccccc1)c1ccc([N+](=O)[O-])cc1
inactive: [1] -5% | [2] 9.1% | [3] 13.2% | [4] -25.5% | [5] -22.7% | [6] -4.45%

COc1cccc(/C=C2\SC(=S)N(/C=C3\C(=O)Oc4ccccc4C3=O)C2=O)c1O
inactive: [1] 12.2% | [2] 40.1% | [3] 59% | [4] 50.6% | [5] 12.8% | [6] 23.6%

CC(C)CC(=O)Cc1ccccc1
inactive: [1] 18.8% | [2] 14.7% | [3] 19.2% | [4] -52.7% | [5] -2.2% | [6] -0.2%

N#CC1(C#N)C(CCl)C1(C#N)C#N
inactive: [1] 2.85% | [2] -6.95% | [3] -1.15% | [4] -15.2% | [5] -4% | [6] -8.6%

CC(O)(CNS(=O)(=O)c1ccccc1)c1ccccc1 (configuration not stated)
inactive: [1] 14.2% | [2] 8.8% | [3] 0.6% | [4] -36.9% | [5] -31.2% | [6] -16.6%

CC(=O)C1CN(C)CCC1=O (configuration not stated)
inactive: [1] -20% | [2] -4.55% | [3] -19.8% | [4] -11.2% | [5] -13.7% | [6] 16.9%

CC(Br)CCl (configuration not stated)
inactive: [1] 26.4% | [2] 17.1% | [3] 22.1% | [4] 2.1% | [5] 14.4% | [6] 39.2%

NC(=O)CC1(C(=O)O)c2ccccc2-c2ccccc21
inactive: [1] 17.1% | [2] -14.2% | [3] 2.65% | [4] -7.55% | [5] 14.6% | [6] -3.95%

Cc1ccc(NC2=N/C(=C/c3ccco3)C(Cl)=N2)cc1
inactive: [1] -21.5% | [2] -22.1% | [3] 14.5% | [4] -1.8% | [5] 3.8% | [6] -31.9%

CC(C)(C)OC(=O)N1CCc2c([nH]oc2=O)C1
inactive: [1] -1.25% | [2] -8.55% | [3] -3.5% | [4] -17.6% | [5] 10.6% | [6] -3.8%

CC1(O)CC2C=CC1CC2 (configuration not stated)
inactive: [1] 9.65% | [2] 7.15% | [3] 4.6% | [4] 4% | [5] 9.55% | [6] 13.8%

COc1ccc(/C=C\c2cc(OC)c(OC)c(OC)c2)cc1OC
inactive: [1] 5.2% | [2] 9.05% | [3] -17.7% | [4] 3.05% | [5] -13.1% | [6] 12%

C/C(=C\c1ccc(OCCN2CCOCC2)cc1)c1ccc2c(c1)C(C)(C)CCC2(C)C
inactive: [1] -3.2% | [2] -11.9% | [3] 16.1% | [4] -4.95% | [5] -20.6% | [6] -25.9%

CSc1nnc(COc2ccc(Cl)cc2)o1
inactive: [1] 22.3% | [2] 5.75% | [3] 26.1% | [4] 29.4% | [5] 12.8% | [6] 20.7%

Cc1cccc(Cl)c1NC(=O)c1cccc(C(=O)Nc2c(C)cccc2Cl)c1
inactive: [1] 9.3% | [2] 4.45% | [3] 15.4% | [4] -30.3% | [5] -2.5% | [6] 27.6%

O=c1c(O)c(-c2ccccc2)oc2cc(O)cc(O)c12
inactive: [1] 24.5% | [2] 4.4% | [3] 40.9% | [4] 25.8% | [5] 27.4% | [6] 28.7%

CCC(C)[N+](=O)[O-] (configuration not stated)
inactive: [1] 3.6% | [2] -5.1% | [3] -5.55% | [4] -2.15% | [5] 0.75% | [6] 3.1%

CSc1nc2c([nH]1)c(=O)n(C)c(=O)n2C
inactive: [1] 8.8% | [2] 21.4% | [3] 8.4% | [4] -1.8% | [5] 16.8% | [6] 7.1%

CNC(=O)Nc1ccccc1
inactive: [1] 27.4% | [2] -0.55% | [3] -12.1% | [4] 16.9% | [5] -21.9% | [6] 7.6%

CC(C)NCC(O)COc1cccc2ccccc12 (configuration not stated)
inactive: [1] 19.4% | [2] -32.2% | [3] 31.1% | [4] 20.6% | [5] 14.9% | [6] 11.1%

CN1c2ccccc2Sc2cc(/C=C3/SC(=S)NC3=O)ccc21
inactive: [1] 1.95% | [2] 4.6% | [3] 3.55% | [4] -19.8% | [5] 38.8% | [6] 0.15%

O=C(O)CNC(=O)NC(Cc1ccccc1)C(=O)O (configuration not stated)
active: [4] 71.5%
inactive: [1] 9.1% | [2] 12.4% | [3] -0.45% | [5] 18.6% | [6] 8%

CCOC(=O)C1C(c2ccccc2)ON(c2ccccc2)C1c1cccc([N+](=O)[O-])c1 (configuration not stated)
inactive: [1] 22.2% | [2] 3.9% | [3] -4.05% | [4] -11.5% | [5] 3.3% | [6] 1.65%

CCN(CCNc1cc(OC)cc2cccnc12)CC(C)C
inactive: [1] 22.8% | [2] 9.65% | [3] 1.8% | [4] 13.8% | [5] 6.85% | [6] 17%

N#CC(C#N)=CNC(N)=S
inactive: [1] -4.7% | [2] -8.75% | [3] -20.7% | [4] 13.7% | [5] -14.8% | [6] 10.1%

O=C=Nc1cc(Cl)ccc1Cl
inactive: [1] 38.5% | [2] 21.8% | [3] 17.4% | [4] -24.4% | [5] 7.95% | [6] 28.9%

Nc1nc(CCC(=O)Nc2cccc(C(F)(F)F)c2)cc(-c2ccc3ccccc3c2)n1
inactive: [1] -8.3% | [2] -23.5% | [3] -77.7% | [4] -10.2% | [5] -5.5% | [6] -31.6%

CC(=O)Nc1cc2cc(NC(=O)C(Cl)(Cl)Cl)ccc2oc1=O
inactive: [1] -24.3% | [2] -17.4% | [3] -4.65% | [4] 0.55% | [5] -11.7% | [6] -24.6%

CC(=O)CC(=O)C1CCC(C(=O)CC(C)=O)CC1 (configuration not stated)
inactive: [1] -3.7% | [2] 6.2% | [3] 0.65% | [4] -28.1% | [5] -0.7% | [6] -13.2%

CC1OC(O)CC(NC(=O)C(F)(F)F)C1O (configuration not stated)
inactive: [1] 3.6% | [2] -4.35% | [3] 9.65% | [4] -21.9% | [5] -1.1% | [6] -0.1%
